Data taken from PubChem BioAssay.
Unmarked numbers belong to inactive results. Calls of active or inactive are those of the source. No stated cut-off is given here; in the data, active means fold change permeability below about 0.7 or above about 1.3; inactive means in between.

Experiment: compounds altering in vitro BBB leakiness – cell-based, FITC-avidin fluorescence, HTS, primary screen (AID 1963498); further: test concentration not given here
Settings: brain endothelial barrier, actives lie on both sides

In order of falling fold change permeability:
1. O=C(O)C1CCNCC1  1.2
2. C[C@H]1C[C@H]2[C@@H]3CCC4=CC(=O)C=C[C@]4(C)[C@@]3(Cl)[C@@H](O)C[C@]2(C)[C@@]1(O)C(=O)CO  1.2
3. CC[C@H](NC(=O)c1c(O)c(-c2ccccc2)nc2ccccc12)c1ccccc1  1.1
4. CN1CCC[C@@H]1CCO[C@](C)(c1ccccc1)c1ccc(Cl)cc1  1.1
5. CCN(CC)CCNC(=O)c1ccc(NC(C)=O)cc1  1.1
6. C[N+](C)(C)CCCCCC[N+](C)(C)C  1
7. O=c1[nH]c(=O)n([C@H]2C[C@H](O)[C@@H](CO)O2)cc1Br  1
8. O=C(O)c1cc([N+](=O)[O-])ccc1NCCCc1ccccc1  1
9. O=C(O)CN(CCN(CC(=O)O)CC(=O)O)CCN(CC(=O)O)CC(=O)O  1
10. CC(C)(C)NCC(O)COc1cccc2[nH]c(=O)[nH]c12 (stereo unspecified)  1
11. O=C(COc1ccc(Cl)cc1)NC1CCC(NC(=O)COc2ccc(Cl)cc2)CC1 (stereo unspecified)  0.9
12. CCOC(=O)C1=C(C)NC(C)=C(C(=O)OC)C1c1cccc([N+](=O)[O-])c1 (stereo unspecified)  0.8

With `CCN(CC)CCn1c(=O)c(Cc2ccc(OC)cc2)nc2ccccc21` the fold change permeability was 0.7 (active).
For `COc1ccc(OCC2c3cc(OC)c(OC)cc3CCN2C(=O)c2cccc(Cl)c2)cc1` (stereo unspecified), the fold change permeability was 1.6 (active).
In the case of `N[C@@H](Cc1ccc(O)c(I)c1)C(=O)O`, the fold change permeability is reported as 1.9 (active).
For `CN1CC(=O)NC1=NC(=O)Nc1cccc(Cl)c1`, the fold change permeability was 0.7 (active).
